Reference: a collection of fitness landscapes (doi:10.1126/science.1257360)
Whole data set: some 140,000 sequences, median “enrichment ratio after two sorts for PhoP signalling” near 0, cut for the highest 2% near 11. Shown is part of a subset that was picked to be rich in the highest values.

B1: PhoQ; a variant is named by its letters at X, in order, P23837 (parent)
chain: MKKLLRLFFPLSLRVRFLLATAAVVLVLSLAYGMVALIGYSVSFDKTTFRLLRGESNLFYTLAKWENNKLHVELPENIDKQSPTMTLIYDENGQLLWAQRDVPWLMKMIQPDWLKSNGFHEIEADVNDTSLLLSGDHSIQQQLQEVREDDDDAEMTHSVAVNVYPATSRMPKLTIVVVDTIPVELKSSYMVWSWFIYVLSANLLLVIPLLWVAAWWSLRPIEALAKEVRELEEHNRELLNPATTRELTSLVRNLNRLLKSERERYDKYRTTLTDLTHSLKTPLXXLQXXLRSLRSEKMSVSDAEPVMLEQISRISQQIGYYLHRASMRGGTLLSRELHPVAPLLDNLTSALNKVYQRKGVNISLDISPEISFVGEQNDFVEVMGNVLDNACKYCLEFVEISARQTDEHLYIVVEDDGPGIPLSKREVIFDRGQRVDTLRPGQGVGLAVAREITEQYEGKIVAGESMLGGARMEVIFGRQHSAPKDE

Variants of: B1
Experiment: enrichment ratio after two sorts for PhoP signalling (ratio (wild type AVST 3.29)); higher = more functional
Conditions: with PhoP (E. coli)

Row | Variant | enrichment ratio
1 | ACVQ | 2.26
2 | AEFQ | 3.73
3 | AEIV | 4.76
4 | ACHP | ≤ 0.25
5 | KAHK | ≤ 0.25
6 | LFVQ | ≤ 0.25
7 | MTRG | ≤ 0.25
8 | YDCD | ≤ 0.25
9 | TFDY | ≤ 0.25
10 | SERL | ≤ 0.25
11 | WHLP | ≤ 0.25
12 | KMMG | ≤ 0.25
13 | AEII | 16.4
14 | AEYL | 6.74
15 | ADIQ | 21.4
16 | AEIL | 28.2
17 | AEPM | 0.861
18 | AEIM | 15.7
19 | AEIS | 10.8
20 | AENL | ≤ 0.25
21 | AKIQ | ≤ 0.25
22 | AEIT | 2.48
23 | AHIQ | ≤ 0.25
24 | THTQ | 1.45
25 | EWAP | ≤ 0.25
26 | GFIS | ≤ 0.25

Row | Variant | enrichment ratio
27 | LHFN | ≤ 0.25
28 | NVLT | ≤ 0.25
29 | SCYK | ≤ 0.25
30 | DWIV | ≤ 0.25
31 | KRHG | ≤ 0.25
32 | NHPL | ≤ 0.25
33 | KIDW | ≤ 0.25
34 | GARI | ≤ 0.25
35 | QYLE | ≤ 0.25
36 | FEPL | ≤ 0.25
37 | QDSM | ≤ 0.25
38 | QRSM | ≤ 0.25
39 | QQSM | 13.3
40 | QPSM | ≤ 0.25
41 | QSSM | 15.9
42 | TPSM | ≤ 0.25
43 | QIAI | 2.26
44 | SIKG | ≤ 0.25
45 | LGAF | ≤ 0.25
46 | VRDP | ≤ 0.25
47 | HMSS | ≤ 0.25
48 | PMDA | ≤ 0.25
49 | SGWG | ≤ 0.25
50 | SGTA | 7.55
51 | SGTI | 16.7
52 | SGTG | 15.9

Row | Variant | enrichment ratio
53 | SGTS | 7.16
54 | SGDG | ≤ 0.25
55 | AGFW | ≤ 0.25
56 | VWNV | ≤ 0.25
57 | GLKA | ≤ 0.25
58 | ENWV | ≤ 0.25
59 | NKIG | ≤ 0.25
60 | PDHR | ≤ 0.25
61 | HRML | ≤ 0.25
62 | HTML | 11.7
63 | TAML | 25.8
64 | HYML | ≤ 0.25
65 | NAML | ≤ 0.25
66 | KAML | ≤ 0.25
67 | DPPS | ≤ 0.25
68 | RNCY | ≤ 0.25
69 | KYCY | ≤ 0.25
70 | DWCY | ≤ 0.25
71 | IQCY | ≤ 0.25
72 | SNCY | 7.63
73 | MECY | 4.09
74 | SQCY | 12.2
75 | SRCY | ≤ 0.25
76 | TECY | 16.2
77 | SECY | 13.7
78 | TQCY | 15.8

Row | Variant | enrichment ratio
79 | QECY | ≤ 0.25
80 | GSCQ | 8.75
81 | GDAQ | ≤ 0.25
82 | TRTV | 9.35
83 | SEWD | ≤ 0.25
84 | KVEG | ≤ 0.25
85 | LQIG | ≤ 0.25
86 | SETT | 12.6
87 | YTTT | ≤ 0.25
88 | TKTT | 11.6
89 | FQTT | ≤ 0.25
90 | KYTT | ≤ 0.25
91 | TTTT | 12.1
92 | TQTT | 23.1
93 | MKTT | ≤ 0.25
94 | LTTT | ≤ 0.25
95 | EQTT | ≤ 0.25
96 | AKTT | 3.25
97 | SRTT | ≤ 0.25
98 | YAIP | ≤ 0.25
99 | IDRF | ≤ 0.25
100 | ATER | ≤ 0.25
101 | NGCY | ≤ 0.25
102 | PIGE | ≤ 0.25
103 | SMQQ | ≤ 0.25
104 | IGVV | ≤ 0.25

Row | Variant | enrichment ratio
105 | ISAV | 0.486
106 | ADQP | ≤ 0.25
107 | APWD | ≤ 0.25
108 | PTFA | ≤ 0.25
109 | KRKW | ≤ 0.25
110 | MIGL | 1.45
111 | FCTT | ≤ 0.25
112 | SITT | 6.9
113 | KSTT | ≤ 0.25
114 | VCTT | ≤ 0.25
115 | TSTT | 15.1
116 | SCTT | 11.4
117 | LCTT | ≤ 0.25
118 | MMTT | ≤ 0.25
119 | SPTT | ≤ 0.25
120 | ICTT | 11.9
121 | SQTT | 11.4
122 | KCTT | ≤ 0.25
123 | GPRY | ≤ 0.25
124 | TYWS | ≤ 0.25
125 | LGDG | 0.39
126 | IKPA | ≤ 0.25
127 | YKHD | ≤ 0.25
128 | TNPV | ≤ 0.25
129 | YHGA | ≤ 0.25
130 | TSAQ | 19.6

Row | Variant | enrichment ratio
131 | LTAQ | ≤ 0.25
132 | NSAQ | ≤ 0.25
133 | FDAQ | ≤ 0.25
134 | TDAQ | 13.4
135 | KSAQ | ≤ 0.25
136 | EETH | ≤ 0.25
137 | DEAP | ≤ 0.25
138 | LAGN | ≤ 0.25
139 | GGLE | ≤ 0.25
140 | MLEW | ≤ 0.25
141 | TEHI | 14.2
142 | TEHF | 3.55
143 | NEHY | ≤ 0.25
144 | NEHL | ≤ 0.25
145 | TEHS | 18.1
146 | YYHS | ≤ 0.25
147 | TEHY | 11.4
148 | YYHY | ≤ 0.25
149 | TEHL | 12.5
150 | NEHS | ≤ 0.25
151 | TEHP | ≤ 0.25
152 | YYHL | ≤ 0.25
153 | PQEA | ≤ 0.25
